In the library only some 2.4% were active in any assay of this set; here they are far more common.
Tb PFK block – T. brucei PFK enzyme inhibition. AID 485367. actives 0.17% (n = 330,000). T. brucei PFK, ADP-Glo luminescence. Potency, µM (top dose mostly 57.5 µM), for inactives: at the top dose activity, negative = inhibition, hits mostly inhibitors;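 further: 0% = uninhibited 1x PFK enzyme wells and -100% = no-enzyme wells; nearly all actives have a fitted effect of over 60% in size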
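ADP-Glo luminescence quantified ADP after 45 min at room temperature, with 1.25 nM T. brucei PFK, 0.1 mM ATP and 0.5 mM fructose-6-phosphate in pH 8.0 TEA buffer. qHTS titrations up to 57 µM; curves classified by quality.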
ELG1 repair inh – inhibitors of ELG1-dependent DNA repair in HEK293T cells; Potency, µM (doses to about 46.1 µM), for the others: at the highest dose activity change, negative = inhibition, most hits filed as inhibitors; actives 2.3% (n = 330,000); HEK293T ELG1-luciferase reporter, luminescence, 16 h; DNA damage induced by 5-fluorouridine; AID 504467; further: on the % scale 0 is the no-effect control and ±100 the full control effect; nearly all actives have a fitted effect of over 55% in size
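Overnight (16 hr) co-exposure of 2,000 cells/well to 5-fluorouridine and compound at 37 °C preceded detection. Luciferase was quantified via ONE-Glo luminescence; loss of signal denotes inhibition.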
Tb PGK inh – T. brucei PGK inhibition; P07378; PGK/GAPDH coupled, Kinase-Glo luminescence, 60 min; Potency, µM (doses to about 57.5 µM), without a hit: at the highest dose activity change, negative = inhibition, hits mostly inhibitors; actives 0.043% (n = 380,000); further: on the % scale 0 is the no-effect control and ±100 the full control effect; nearly all actives have a fitted effect of over 60% in size
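Recombinant glycosomal PGK reaction used 1,3-bisphosphoglycerate generated in-well by GAPDH (100nM final) in 100mM TEA pH 7.6, 5mM MgCl2, 0.01% Tween-20. After 60 minutes at room temperature, ATP was read by Kinase-Glo Plus luminescence end-point.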
PKM2 act – PKM2 (human) enzyme activation. P14618. actives 0.34% (n = 260,000). Potency, µM (doses to about 57.5 µM), for inactives: at the highest dose activation, actives largely listed as activators. purified PKM2, Kinase-Glo ATP luminescence, activation; response scale: 0% is enzyme alone, no compound; further: on the % scale 0 is the no-effect control and ±100 the full control effect; nearly all actives have a fitted effect of over 55% in size
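Purified hPK-M2 (>95%) run at intermediate activity with 0.1 mM ADP and 0.5 mM PEP in 50 mM imidazole pH 7.2, KCl, MgCl2; 1 h room temperature. ATP formed read by Kinase-Glo luminescence; normalized to uninhibited and no-enzyme controls.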
Rango release inh – inhibitors of RanGTP-induced Rango-importin beta complex dissociation | O95149+P62826 | Potency, µM (top dose mostly 46.1 µM), for inactives: top-dose activity change, negative = inhibition | actives 0.071% (n = 340,000) | AID 540253 | Biochemical FRET Rango-importin beta, RanGTP-induced dissociation; calls by dose curve; further: % of control where 0% means no effect; nearly all actives have a fitted effect of over 45% in size
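Rango FRET biosensor (snurportin-1 IBB flanked by N-terminal EYFP and C-terminal CFP10) at 0.1 uM, with 0.25 uM importin beta in PBS, 1mM DTT, 0.02% Tween-20, 0.1% BSA. 0.6 uM Ran, 2mM GTP and 0.2 uM RCC1 were then added for 45 min at room temperature. Inhibition read as loss of FRET rise.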
Rango-impB inh – Rango-importin beta binding inhibition; Q14974; Potency, µM (highest dose often 92.2 µM), without a hit: at the top dose inhibition of complex formation; actives 0.031% (n = 340,000); Rango CFP/YFP FRET sensor + importin beta, 45 min; AID 540263; calls by dose curve;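 further: 0% = DMSO wells and 100% = buffer wells lacking importin beta; nearly all actives have a fitted effect of over 15% in size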
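FRET biosensor Rango (snurportin 1 IBB between N-terminal EYFP and C-terminal Cerulean), 50 nM in PBS/1 mM DTT/0.02% Tween-20/0.1% BSA, preincubated 5 min RT with compound; 0.125 microM importin beta added, 45 min RT, CFP/YFP FRET ratio read.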
ELG1 FLuc counter – luciferase inhibition in cell-free luciferin readout for ELG1 hits; shares compounds with ELG1 repair inh; cell-free firefly luciferase luminescence counter-screen, ViewLux; Potency, µM (top dose mostly 46.1 µM), without a hit: at the top dose activity change, negative = inhibition, usual class: inhibitors; actives 3% (n = 350); further: on the % scale 0 is the no-effect control and ±100 the full control effect
ELG1-Luc inh – human ELG1 repair inhibition, luciferase-tagged ELG1 confirmation; actives 68% (n = 670); HEK293T ELG1-luciferase levels, luminescence; cells co-treated with 5-fluorouridine; shares compounds with ELG1 repair inh; Potency, µM (top dose mostly 46.1 µM), for inactives: top-dose activity change, negative = inhibition, actives largely listed as inhibitors; further: on the % scale 0 is the no-effect control and ±100 the full control effect; nearly all actives have a fitted effect of over 55% in size
ELG1-Luc MMS – confirmation of human ELG1 repair inhibitors, MMS stimulated; shares compounds with ELG1 repair inh; HEK293T luciferase-tagged ELG1 level, MMS stimulated; Potency, µM (highest dose often 46.1 µM), inactives show at the top dose activity change, negative = inhibition, actives largely listed as inhibitors; actives 53% (n = 670); AID 624249; further: on the % scale 0 is the no-effect control and ±100 the full control effect; nearly all actives have a fitted effect of over 60% in size
ELG1 5FU viab – confirmation of ELG1 repair inhibitors: viability with 5FU; cell viability with 5-FU, ELG1-dependent repair; Potency, µM (series often up to 46.1 µM), without a hit: at the top dose activity change, negative = viability loss, most hits filed as cytotoxic; 670 tested, under 10 active; shares compounds with ELG1 repair inh;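 further: ELG1-luc HEK293T cells cotreated with 5-fluorouridine at 10 µM final; viability measured 16 h after compound addition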
ELG1 MMS viab – confirmation of ELG1 repair inhibitors: viability with MMS | shares compounds with ELG1 repair inh | Cell viability with MMS, ELG1-dependent DNA repair | Potency, µM (titrated, usually from 46.1 µM), for inactives: top-dose activity change, negative = viability loss, actives largely listed as cytotoxic | actives 33% (n = 670);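 further: ELG1-luc HEK293T cells co-treated with 10 µM MMS; viability read 16 h after compound addition; on the % scale 0 is the no-effect control and ±100 the full control effect; nearly all actives have a fitted effect of over 60% in size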
ELG1 unstim viab – affects unstimulated cell viability, ELG1 hit counter-screen; shares compounds with ELG1 repair inh; cell viability counter-screen, unstimulated, luminescence; Potency, µM (highest dose often 45.9 µM), without a hit: at the highest dose activity change, negative = loss of viability, actives largely listed as cytotoxic; actives 8% (n = 900);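 further: compound exposure lasted 16 hours before reading; on the % scale 0 is the no-effect control and ±100 the full control effect; nearly all actives have a fitted effect of over 55% in size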
FLuc enzyme – counter-screen for ELG1 repair inhibitors: firefly luciferase inhibition | AID 624253 | shares compounds with ELG1 repair inh | actives 10% (n = 350) | Potency, µM (doses to about 57.5 µM), for inactives: at the highest dose activity, negative = inhibition, usual class: inhibitors | purified firefly luciferase, luminescence counter-screen; further: on the % scale 0 is the no-effect control and ±100 the full control effect
Numbers without * were called inactive; i = inactive; ? = inconclusive; . = no result shown. Unless noted, the call rests on the fitted dose curve; in most records, active means well fitted curve in the direction sought with a large enough effect; inconclusive means small, poorly fitted or top-dose-only effect, or another doubt; inactive means no such curve, though single readings can be large; an effect the other way counts as inactive or inconclusive. Potency means the concentration at half of the fitted maximal effect.

SMILES | Tb PFK block | ELG1 repair inh | Tb PGK inh | PKM2 act | Rango release inh | Rango-impB inh | ELG1-Luc inh | ELG1-Luc MMS | ELG1 5FU viab | ELG1 MMS viab | ELG1 unstim viab | others
Cn1cccc1C(=O)OCC(=O)Nc1ccc2c(c1)OCCO2 | 1.0% | ? | 4.4% | . | -3.0% | -1.2% | . | . | . | . | ? | ELG1 FLuc counter=2.6%;FLuc enzyme=2.06µM*
CCC(=O)N1CCc2cc(Br)cc(S(=O)(=O)N3CCC(C(=O)NCCCOC(C)C)CC3)c21 | -0.9% | 1.64µM* | -2.1% | -0.8% | 17.4% | 0.9% | 7.91µM* | 14.9% | ? | 4.1% | -1.6%
CCOc1ccccc1CNC(=O)CN1C(=O)CCn2nc(-c3cn(C)c4ccccc34)cc21 | . | . | i | . | . | . | . | . | . | . | .
Cc1noc(C)c1S(=O)(=O)N1CCC(C(=O)N2CCN(c3ccccc3Cl)CC2)CC1 | -2.5% | ? | 1.5% | -4.1% | -17.7% | -0.4% | . | . | . | . | .
CC(=O)c1cc2c(cc1C)CCCC2(C)C | . | . | -12.5% | . | 0.7% | -0.3% | . | . | . | . | .
CC(C)CC(NC(N)=O)C(=O)Nc1ccc(Oc2ccccc2)cc1 (stereo not drawn) | 3.7% | ? | -1.1% | 1.0% | 5.1% | 0.2% | . | . | . | . | .
Cc1ccc(NC(=O)CSc2nc3ccc(Nc4nc(N5CCOCC5)nc(N5CCOCC5)n4)cc3s2)cc1 | 7.4% | ? | 4.9% | . | 7.5% | 2.2% | . | . | . | . | .
Nc1ccccc1NC(=O)c1ccc(CNC(=O)OCc2cccnc2)cc1 | . | . | . | . | . | . | . | . | . | . | ? | ELG1 FLuc counter=135.5%;FLuc enzyme=-4.1%
Cn1cccc1C(=O)OCC(=O)NCc1ccc2c(c1)OCO2 | -4.0% | ? | i | . | -3.4% | ? | . | . | . | . | .
Nc1ccc(/C=C/c2ccc3cccnc3c2)cc1 | . | . | . | . | . | . | . | . | . | . | -1.3% | ELG1 FLuc counter=42.9%;FLuc enzyme=0.366µM*
